Only some compounds are listed: those with a hit (about 3.4% of all), similar ones and a draw of the others.
TMEM16A inh: blocks the mouse calcium-activated chloride channel TMEM16A. Q8BHY3. normalized B-score (activity score, 25-100; higher = stronger inhibition) at 10 µM. HEK293 TMEM16A/YFP iodide influx fluorescence, ionomycin. hit rate 1.2% among 310,000;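 active means ratio plate-corrected score three or more library SD toward inhibition, starting fluorescence score within five deviations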;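 further: score derived from kinetic fluorescence span divided by baseline fluorescence per well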
TMEM16A act: mouse TMEM16A channel activation, primary screen; Q8BHY3; HEK293 TMEM16A/YFP-H148Q/I152L, iodide quench fluorescence; hits give low values; B-score at 10 µM; hit rate 0.3% among 340,000;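 active means fluorescence-ratio B-score plate-corrected deviation score at least 3 library SD below zero, with starting fluorescence score within 5 deviations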;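 further: channel opened by trigger with iodide after compound preincubation; score built on the fluorescence ratio of max minus min over baseline; more negative score means more quench and so TMEM16A activation or potentiation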
MEKK2 mut-MEK5: signal of MEK5 binding to mutant human MEKK2 PB1 domain | bead flow cytometry, Alexa488-MEK5 binding to MEKK2 mutant | percent response, % at 10 µM | hit rate 0.35% among 290,000; in the data active means percent response above about 24%, passing the limit was not always enough
MEKK2 WT-MEK5: raises or lowers MEK5 binding to wildtype human MEKK2 PB1 domain; Q9Y2U5; bead flow cytometry, Alexa488-MEK5 binding to MEKK2 WT; actives lie on both sides; binding response (% of control), % at 10 µM; hit rate 1.1% among 290,000; AID 1531; in the data active means binding response below about 67% or above about 130%
MEKK3 PB1 HTS: modulators (inhibitors or enhancers) of MEK5 binding to human MEKK3 PB1 domain. Q99759. bead-based flow cytometry, Alexa488-MEK5 binding to MEKK3; actives lie on both sides; 0 = blocked by unlabeled MEK5, 100 = vehicle. AID 1529. binding response (% of control), % at 10 µM. hit rate 1.4% among 290,000;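 active means binding response more than 3 SD above or below the average of its plate-row segment, actives on both sides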;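 further: Alexa488 bead fluorescence after subtracting the streptavidin-only scavenger bead signal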
Target sequence (Q99759 whole entry, looked up, the tested form may be a part): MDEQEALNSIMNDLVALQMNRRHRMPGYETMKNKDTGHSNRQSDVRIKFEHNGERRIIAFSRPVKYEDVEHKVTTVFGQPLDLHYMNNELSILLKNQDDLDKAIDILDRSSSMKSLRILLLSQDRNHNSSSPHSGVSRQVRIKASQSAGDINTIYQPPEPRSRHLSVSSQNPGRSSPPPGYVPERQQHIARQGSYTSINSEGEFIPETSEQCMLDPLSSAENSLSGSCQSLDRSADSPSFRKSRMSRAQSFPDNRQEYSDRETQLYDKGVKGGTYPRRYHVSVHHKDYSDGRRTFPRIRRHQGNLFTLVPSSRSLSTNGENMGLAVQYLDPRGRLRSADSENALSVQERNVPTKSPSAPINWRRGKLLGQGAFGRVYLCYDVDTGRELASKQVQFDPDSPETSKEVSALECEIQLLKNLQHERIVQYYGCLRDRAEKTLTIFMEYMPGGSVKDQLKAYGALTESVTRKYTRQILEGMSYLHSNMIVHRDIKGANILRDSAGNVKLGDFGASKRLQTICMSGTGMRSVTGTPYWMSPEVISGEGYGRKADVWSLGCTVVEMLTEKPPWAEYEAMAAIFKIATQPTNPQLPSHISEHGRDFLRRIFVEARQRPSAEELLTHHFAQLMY
NTR1 agonist: activates human neurotensin receptor 1 | P30989 | NTR1-U2OS beta-arrestin-GFP spot imaging, agonist mode | activation, % at 20 µM | hit rate 0.17% among 330,000 | AID 493036;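 active means activation at or above 40% of the spot to cytoplasm intensity ratio, with at least 20 cells analyzed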;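 further: 0% = DMSO without peptide and 100% = 100 nM NTR1 peptide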
* hit, by the source's call; i = inactive; · = no result given; [ ] = dose if it differs, or a comment.

SMILES	TMEM16A inh	TMEM16A act	MEKK2 mut-MEK5	MEKK2 WT-MEK5	MEKK3 PB1 HTS	NTR1 agonist
CCOC(=O)c1nnn(-c2nonc2N)c1CN1CCCCCC1	i	i	0	101	102	0
CCCCNC(=O)c1ccc(NC(=O)CC2SC(N3CCCC3)=NC2=O)cc1 (centres undefined)	·	-26*	·	·	·	1
CCC(=O)Nc1nc(-c2cc([N+](=O)[O-])cs2)cs1	i	i	-2	100	100	4
COC(=O)CCCC(=O)N1CCCC(N(C)CCc2ccccc2)C1 (centres undefined)	i	i	8	108	106	-1
NS(=O)(=O)c1ccc(CNC(=O)Cn2nc(C(F)F)cc2C(F)F)cc1	·	-4.6*	·	·	·	-2
COc1cccc(CN2CC(C(=O)NCCC3=CCCCC3)CCC2=O)c1 (centres undefined)	i	i	-1	105	102	3
CC1=CC(=O)C(C(C)=Nc2ccccc2Cl)C(=O)O1 (centres undefined)	i	i	-2	99	101	0
CC1(C)CC[C@]2(C(=O)n3ccnc3)CC[C@]3(C)[C@H](C(=O)C=C4[C@@]5(C)C=C(C#N)C(=O)C(C)(C)[C@@H]5CC[C@]43C)[C@@H]2C1	·	-15*	·	·	·	·
CCCC(=O)N1CCN(c2ccc(NC(=O)c3cc4ccccc4o3)cc2Cl)CC1	100*	i	-7	94	91	45*
CCCSc1nnc(NC(=O)Nc2ccc(F)cc2)s1	100*	i	-1	102	103	3
CCN(C(=O)CCc1nc(-c2ccc(OC)cc2)no1)c1cc(OC)ccc1OC	25*	i	18	110	109	2
O=C(CN1CCC(NC(=O)Nc2ccccc2-c2ccccc2)CC1)NCc1ccco1	i	i	7	106	105	1
Cc1ccc(N2CCN(S(=O)(=O)c3ccc(F)c(C)c3)CC2)c(C)c1	i	-11*	3	103	107	-1
CCC1CCCCN1S(=O)(=O)c1ccc(C(=O)Nc2nnc(-c3ccccc3Cl)o2)cc1 (centres undefined)	100*	i	5	111	106	1
O=C(NNC(=O)c1cccs1)c1ccc2ccccc2c1	i	i	-10	92	94	0
Cc1ccc(S(=O)(=O)N(CC(=O)NCCC2=CCCCC2)Cc2ccccc2F)cc1	25*	i	-3	95	93	9
CCOC(=O)c1c(C)oc2ccc(O)c(CN(C)C)c12	i	i	3	101	94	0
Cc1cc(C)n2nc(SCc3nnc(-c4ccc(F)cc4)o3)nc2n1	i	·	-3	90	94	2
COc1ccc(CCNC(=S)NCCc2ccc(OC)c(OC)c2)cc1OC	25*	i	3	105	106	1
CCc1ccc(-n2cccc2/C=C2/C(=N)N3C(=NC2=O)SN=C3S(C)(=O)=O)cc1	100*	i	0	115	122	3
Cc1nn(-c2ccccc2)c(=S)c2ccccc12	i	i	-1	98	102	-1
CCCN(CCC)S(=O)(=O)c1ccc(C(=O)Nc2nnc(-c3cccc(OC)c3)o2)cc1	25*	i	-3	52	58	1
CC(=O)N1c2ccc(S(=O)(=O)N3CCC(C(=O)Nc4cccc(F)c4)CC3)cc2CC1C (centres undefined)	i	i	3	102	102	2
CN(C)c1ncnc2c1ncn2C1CCCO1 (centres undefined)	·	i	·	·	·	·
CCOC(=O)C1=NS(=O)(=O)NC(C)=C1	·	·	·	·	·	-2
SMILES	TMEM16A inh	TMEM16A act	MEKK2 mut-MEK5	MEKK2 WT-MEK5	MEKK3 PB1 HTS	NTR1 agonist
CN1CCC(N(C)C(=O)c2ccc(Cl)c(S(=O)(=O)N3CCc4ccccc43)c2)CC1	·	i	·	·	·	-1
Cc1cc(C)c2nc(-c3ccccn3)cc(C(=O)Nc3ccc(S(=O)(=O)Nc4cc(C)on4)cc3)c2c1	25*	i	-3	99	101	0
CCCNC(=O)c1onc(CSc2ccc(F)cc2)c1C(=O)NCC1CC1	i	i	·	·	·	1
COc1ccc(N2CCN(C(=O)C(Cc3ccccc3)n3cccc3)CC2)cc1 (centres undefined)	i	-15*	14	119	117	0
CCC(C)[C@H](NC(=O)N1CCC(Cc2ccccc2)CC1)C(=O)O (some centres undefined)	i	i	-1	99	101	0
CC(C)(C)c1ccc(/C=C2\Oc3cc(O)ccc3C2=O)cc1	i	i	6	100	106	11
COc1cc(C(=O)NCc2ccco2)cc(OC)c1OC	i	-24*	1	98	104	-1
O=C(Nc1ccc(Cc2ccncc2)cc1)c1cccc([N+](=O)[O-])c1	i	i	2	106	109	3
O=[N+]([O-])c1cc([N+](=O)[O-])c(Oc2cc(F)cc(F)c2)cc1NN1CCCCC1	i	i	·	·	·	7
Cc1ccc([C@@H]2CC=C(C(=O)O)[C@H](c3ccccc3F)N2S(=O)(=O)c2ccc(C)cc2)cc1	i	-24*	·	·	·	15
O=C(NCc1ccc2c(c1)OCO2)C1CCN(S(=O)(=O)c2ccc(Br)s2)CC1	i	-6.9*	11	91	95	0
C(=N\Nc1nc2ccccc2[nH]1)/c1ccccc1	i	i	-9	102	103	-1
O=C(NCc1ccco1)c1sc(=S)n2c1[nH]c(=O)c1ccccc12	100*	i	0	103	100	5
CC(=O)N1c2c(cc(Br)cc2S(=O)(=O)N2CCN(c3ccccc3F)CC2)CC1C (centres undefined)	25*	i	-1	98	98	1
Cc1nn(-c2ccccc2)c(Cl)c1/C=N/Nc1nc2ccccc2[nH]1	i	-7.3*	3	103	99	-2
CNC(=O)COc1ccccc1C(=O)Nc1ccc2c(c1)oc1ccccc12	i	i	1	101	103	6
COc1ccc(N(C)C(=O)c2oc(=O)c3ccccc3c2-c2ccccc2)c(OC)c1	i	i	28	117	126	4
CC1CN(C(=O)c2cc3c(=O)n4ccccc4nc3n2C)CC(C)O1 (centres undefined)	i	i	0	104	105	1
Cn1c2ccccc2c(=O)c2ccc(C#Cc3ccc(N)cc3)cc21	i	i	8	22*	102	6
Cc1ccc(C(=O)NCCSc2ccc(Cl)cc2)cc1S(=O)(=O)Nc1ccccc1	100*	i	2	105	104	9
COc1ccc(C2=NS(=O)(=O)N(C)C(C(=O)NCc3ccccc3)=C2)cc1OC	i	i	-1	96	100	0
